Our source for the Potency values is PubChem BioAssay (Tox21).

Experiment [1] in a line: A CellTox Green Cytotoxicity Assay to monitor cytotoxicity in HepG2 cells - 0 hour (AID 1224882). Note: nearly all actives have a fitted effect of over 35% in size. Conditions: CellTox Green fluorescence; series mostly up to 76.8 µM. In a few lines:
(§1)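 First, HepG2 cells (600/well) mixed with reagent were plated; second, after 5 h at 37 C they received compounds via pintool; third, fluorescence was measured at 0 h through 40 h at 8 h intervals.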

Experiment [2] in a line: A CellTox Green Cytotoxicity Assay to monitor cytotoxicity in HepG2 cells - 32 hour (AID 1224883). Note: nearly all actives have a fitted effect of over 50% in size. Note: potency is the fitted concentration of half-maximal effect. The settings on record: CellTox Green fluorescence; series mostly up to 76.8 µM. In a few lines:
as §1

The nature of experiment [3]: qHTS RealTime-Glo MT Cell Viability Assay in HepG2 cells - 16 hour (AID 1224885). Note: nearly all actives have a fitted effect of over 50% in size. The settings on record: RealTime-Glo luminescence; series mostly up to 76.8 µM. In a few lines: (§2)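 HepG2 cells (600/well) were dispensed with RealTime-Glo reagents, incubated 5 h at 37 °C, then treated with compounds in DMSO for up to 40 h. Nonlytic NanoLuc luminescence reflecting viable cells was read at each stated time point.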

Experiment [4] is described as follows: qHTS RealTime-Glo MT Cell Viability Assay in HEK293 cells - 24 hour (AID 1224886). Note: nearly all actives have a fitted effect of over 50% in size. Note: potency is the fitted concentration of half-maximal effect. The settings on record: RealTime-Glo luminescence; series mostly up to 76.8 µM. In a few lines:
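HEK293 cells seeded with NanoLuc/prosubstrate reagent, rested 5 h at 37 C, then dosed and kept at 37 C up to 40 h. Nonlytic real-time luminescence from viable cells read at 0, 8, 16, 24, 32 and 40 h.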
(Quantitative high-throughput screening tests each substance at several concentrations.)

A short description of experiment [5]: qHTS RealTime-Glo MT Cell Viability Assay in HEK293 cells - 8 hour (AID 1224887). Note: top concentration of the series differs between compounds; nearly all actives have a fitted effect of over 50% in size. The settings on record: RealTime-Glo luminescence; series mostly up to 76.8 µM. In a few lines: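 600 HEK293 cells per well, dispensed already mixed with RealTime-Glo MT reagents. Compound dosing came 5 h later. The same wells were read for luminescence at 0, 8, 16, 24, 32 and 40 h of exposure at 37 C.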

A short description of experiment [6]: A CellTox Green Cytotoxicity Assay to monitor cytotoxicity in HEK293 cells - 16 hour (AID 1224888). Note: nearly all actives have a fitted effect of over 35% in size. The settings on record: CellTox Green fluorescence; series mostly up to 76.8 µM. In a few lines:
(§3)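 Dead-cell fluorescence measured kinetically: asymmetric cyanine dye, HEK293, 600 cells/well, 5 h settle, 23 nL cpd/DMSO, 37 C, reads 0–40 h every 8 h.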

A short description of experiment [7]: qHTS RealTime-Glo MT Cell Viability Assay in HepG2 cells - 0 hour (AID 1224889). Note: nearly all actives have a fitted effect of over 50% in size. Conditions: RealTime-Glo luminescence; series mostly up to 76.8 µM. In a few lines:
as §2

Experiment [8] is described as follows: A CellTox Green Cytotoxicity Assay to monitor cytotoxicity in HepG2 cells - 8 hour (AID 1224890). Note: nearly all actives have a fitted effect of over 45% in size. Conditions: CellTox Green fluorescence; series mostly up to 76.8 µM. In a few lines:
as §1

Experiment [9] in a line: qHTS assay to identify small molecule antagonists of the estrogen receptor alpha (ER-alpha) signaling pathway using the BG1 cell line in the presence of 0.1 nM 17-beta-estradiol - cell viability counter screen (AID 1259241). Note: nearly all actives have a fitted effect of over 40% in size. The settings on record: VM7Luc4E2 (BG1) viability, CellTiter-Fluor protease, 22 h, 0.1 nM estradiol agonist added; series mostly up to 92.4 µM. In a few lines: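 In this screen, hormone-deprived VM7Luc4E2 cells were seeded at 4,000 per well, dosed with compound and 0.1 nM estradiol final, and incubated 22 hr at 37C and 5% CO2; fluorogenic live-cell protease signal reported viability.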

Experiment [10] can be described thus: A CellTox Green Cytotoxicity Assay to monitor cytotoxicity in HEK293 cells - 8 hour (AID 1224884). Note: nearly all actives have a fitted effect of over 35% in size. The settings on record: CellTox Green fluorescence; series mostly up to 76.8 µM. In a few lines:
as §3

SMILES strings stand for the structures. Records with an inconclusive call do not appear. Where a structure was tested more than once in an assay, its records may differ in their call. Active and inactive are the calls of the source. Calls come from the whole dose curve; as a rule, active = well fitted curve in the direction sought with a large enough effect in the repeat runs; inconclusive = weak or mixed curves; inactive = no such curve, though single readings can be large; an effect the other way counts as inactive or inconclusive.

As to `FC(F)(F)C(Cl)Br` (stereo not given), the Potency result in experiment [1], in [2], in [3], in [4], in [5] and in experiment [6] was “inactive” in each case. Besides, the Potency result in [7], in [8] and in [9] was “inactive” throughout.
Take `CCCCCC1C(=O)CCC1CC(=O)OC` (stereo not given): the Potency entry in [1], in experiment [2], in experiment [3], in [4], in [5] and in [6] was “inactive” in each case. The Potency result in experiment [8] and in experiment [9] was “inactive” each time.
For `Cc1ccc([N+](=O)[O-])c(C)c1`, the Potency result in experiment [1], in experiment [3], in experiment [6], in experiment [8] and in experiment [9] was “inactive” throughout. For the same compound, the Potency was 17.4 µM (active) and inactive in [2]; 38.9 µM (active) and inactive in experiment [4].
As for `c1ccc2c(c1)ccc1cc3c(ccc4ccccc43)cc12`, the Potency entry in [1], in experiment [2], in [3], in experiment [4], in experiment [5] and in experiment [6] was “inactive” in each case. For the same compound, the Potency result in experiment [7], in [8] and in [9] was “inactive” in each case.
In the case of `NC[C@H](O)c1ccc(O)c(O)c1`, the Potency entry in experiment [1], in [2], in [3], in experiment [4], in experiment [6] and in experiment [7] was “inactive” each time. For the same compound, the Potency entry in [8] and in experiment [9] was “inactive” in each case.
As to `CC1(C)OC(=O)NC1=O`, the Potency entry in [1], in experiment [2], in experiment [3], in experiment [4], in [5] and in [6] was “inactive” each time. Besides, the Potency result in [7], in experiment [8] and in experiment [9] was “inactive” each time.
In the case of `C/C=C/C(=O)N(CC)c1ccccc1C`, the Potency entry in experiment [1], in experiment [2], in [3], in experiment [4], in experiment [6] and in experiment [8] was “inactive” throughout. Besides, the Potency result in experiment [9] was “inactive”.
Turning to `CC1(C)O[C@@H]2C[C@H]3[C@@H]4C[C@H](F)C5=CC(=O)C=C[C@]5(C)[C@@]4(F)[C@@H](O)C[C@]3(C)[C@]2(C(=O)CO)O1`, the Potency result in experiment [1], in [2], in [3], in experiment [4], in [5] and in [6] was “inactive” in each case. Further, the Potency entry in experiment [8] and in experiment [9] was “inactive” throughout.
Turning to `Nc1ccc(O)c(N)c1`, the Potency result in [1], in experiment [2], in experiment [3], in [4], in [6] and in experiment [7] was “inactive” in each case. Further, the Potency result in [8] was “inactive”.
On to `COc1ccc(-c2coc3cc(O)cc(O)c3c2=O)cc1`, for which the Potency entry in experiment [1], in experiment [10], in experiment [3], in [6], in [7] and in experiment [8] was “inactive” each time. Also, the Potency entry in experiment [9] is “inactive”. For the same compound, the Potency in [4] is 44 µM (active).
Take `CC(C)(C)c1cccc(C(C)(C)C)c1O`: the Potency result in [1], in [2], in experiment [3], in [6], in experiment [8] and in experiment [9] was “inactive” in each case. Moreover, the Potency in experiment [4] is 24 µM (active) and inactive.
Regarding `Cc1ccc(N)c([N+](=O)[O-])c1`, the Potency entry in [1], in [2], in [3], in experiment [4], in experiment [5] and in experiment [6] was “inactive” each time. Further, the Potency entry in experiment [7], in experiment [8] and in experiment [9] was “inactive” throughout.
For `Cc1ccc2c(c1)C(=O)OC2=O`, the Potency result in experiment [1], in [2], in experiment [3], in experiment [4], in experiment [6] and in experiment [7] was “inactive” throughout. Besides, the Potency entry in [8] and in experiment [9] was “inactive” each time.
As for `Cc1ccc(S(=O)(=O)O)cc1C`, the Potency entry in experiment [1], in experiment [2], in experiment [3], in [4], in [5] and in experiment [6] was “inactive” each time. In addition, the Potency result in experiment [8] and in [9] was “inactive” throughout.
Regarding `CCCCCCOCCOCCO`, the Potency entry in experiment [1], in experiment [2], in experiment [3], in experiment [4], in experiment [6] and in experiment [7] was “inactive” each time. The Potency entry in experiment [8] and in experiment [9] was “inactive” throughout.
As to `C=CCOC(=O)C(=C)C`, the Potency entry in [1], in [2], in experiment [3], in experiment [4], in experiment [5] and in [6] was “inactive” in each case. Moreover, the Potency entry in experiment [7], in experiment [8] and in [9] was “inactive” throughout.
In the case of `CCCCCCCCCCCCCO`, the Potency result in experiment [1], in [2], in [3], in [4], in [6] and in experiment [8] was “inactive” throughout. Besides, the Potency result in [9] was “inactive”.
Take `O=C(O)CCCCCCCCCCCC(=O)O`: the Potency result in [1], in experiment [2], in experiment [3], in experiment [4], in experiment [6] and in experiment [8] was “inactive” throughout. For the same compound, the Potency entry in experiment [9] is “inactive”.
Take `OC[C@@H](O)[C@@H](O[C@@H]1O[C@H](CO)[C@H](O)[C@H](O)[C@H]1O)[C@H](O)[C@@H](O)CO`: the Potency entry in experiment [1], in [2], in experiment [3], in [4], in [5] and in experiment [6] was “inactive” throughout. For the same compound, the Potency entry in [7], in [8] and in experiment [9] was “inactive” throughout.
Take `[Na+]`: the Potency entry in [8] is “inactive”.
Regarding `CN1CCOCC1`, the Potency entry in experiment [1], in [2], in experiment [3], in [4], in [5] and in experiment [6] was “inactive” each time. Also, the Potency entry in [7], in [8] and in experiment [9] was “inactive” each time.
`CC(C)=CCO`: the Potency result in [1], in experiment [2], in [3], in [4], in experiment [5] and in experiment [6] was “inactive” throughout. Besides, the Potency entry in experiment [8] and in experiment [9] was “inactive” each time.
With `Nc1cc([N+](=O)[O-])ccc1C(=O)O`, the Potency entry in experiment [1], in experiment [2], in [3], in [4], in experiment [5] and in experiment [6] was “inactive” throughout. For the same compound, the Potency result in experiment [8] and in experiment [9] was “inactive” throughout.
Consider `CCC(Cc1c(I)cc(I)c(N)c1I)C(=O)O` (stereo not given), for which the Potency entry in [1], in experiment [2], in experiment [3], in experiment [4], in experiment [5] and in experiment [6] was “inactive” in each case. The Potency entry in [8] and in experiment [9] was “inactive” in each case.
`O=Cc1ccccc1C=O`: the Potency result in experiment [1], in [3], in [4], in experiment [5], in experiment [6] and in [7] was “inactive” in each case. Moreover, the Potency entry in experiment [8] and in experiment [9] was “inactive” each time. The Potency in experiment [2] was 21.9 µM (active) and inactive.
